Results on 54 compounds are retold here after PubChem BioAssay (Tox21).

Inconclusive results are not listed. Unmarked numbers belong to inactive results. Calls of active or inactive are those of the source. Calls come from the whole dose curve; as a rule, active = well fitted cell-killing curve with a large enough effect in the repeat runs; inconclusive = weak or mixed curves, or effect the other way; inactive = flat fitted curve, though single readings scatter.

Assay [1] is described as follows: cAMP Responsive Elements (CRE) small molecule antagonists, cell-based qHTS assay: qHTS cell viability counter screen (AID 2060913). Note: nearly all actives have a fitted effect of over 40% in size. In a few lines: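 CRE-bla HEK293T cells were seeded in assay medium with 10% dialyzed FBS, incubated 18 hrs at 37 C, then exposed to compounds plus 0.25 uM final NKH477 for 3 hrs. Viability was read by CellTiter-Glo luminescence after 30 min, in the same wells.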
(Quantitative high-throughput screening tests each substance at several concentrations.)

Assay [2] can be described thus: cAMP Responsive Elements (CRE) small molecule agonists, cell-based qHTS assay: qHTS cell viability counter screen (AID 2060914).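 Note: viability read after 3 h of compound exposure; nearly all actives have a fitted effect of over 50% in size.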 The procedure, abridged:
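HEK 293T CRE-bla; DMEM + 10% dialyzed FBS, 25 mM HEPES; 18 h pre-incubation; compound 3 h, 37 °C/5% CO2; CellTiter-Glo added after reporter read; luminescence after 30 min RT.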
% is set by controls: 0 for no effect and ±100 for the full control effect.

On to `c1ccc(CN(Cc2ccccc2)Cc2ccccc2)cc1`, for which the Potency result in assay [1] and in assay [2] was “inactive” each time.

With `Cc1c(Nc2ncccc2C(=O)O)cccc1C(F)(F)F`, the Potency entry in assay [1] and in assay [2] was “inactive” throughout.

Regarding `COC(=O)[C@H](Cc1ccccc1)NC(=O)[C@@H](N)CC(=O)O`, the Potency entry in assay [1] and in assay [2] was “inactive” throughout.

On to `Cc1cccc(C)c1NC(=O)CN1CCCC1`, for which the Potency result in assay [1] and in assay [2] was “inactive” in each case.

Regarding `CO[Si](CCCNc1ccccc1)(OC)OC`, the Potency result in assay [1] and in assay [2] was “inactive” throughout.

For the compound `CC1(N)CCC(C(C)(C)N)CC1` (stereo not drawn), the Potency result in assay [1] and in assay [2] was “inactive” each time.

`Nc1ccc2ccccc2c1S(=O)(=O)O`: the Potency entry in assay [1] and in assay [2] was “inactive” in each case.

For the compound `CN(C)CCN(Cc1ccsc1)c1ccccn1`, the Potency entry in assay [1] and in assay [2] was “inactive” throughout.

Consider `COC(=O)[C@@H]1CC2=CC(=O)CC[C@]2(C)[C@@]23O[C@@H]2C[C@@]2(C)[C@@H](CC[C@@]24CCC(=O)O4)[C@H]13`, for which the Potency result in assay [1] and in assay [2] was “inactive” each time.

Turning to `Cc1cc(Br)ccc1NC(=O)CCl`, the Potency result in assay [1] and in assay [2] was “inactive” each time.

Take `COc1ccc2c(c1)CCCC2=O`: the Potency result in assay [1] and in assay [2] was “inactive” throughout.

For the compound `CS(=O)(=O)Nc1ccc([N+](=O)[O-])cc1Oc1ccccc1`, the Potency result in assay [1] and in assay [2] was “inactive” each time.

Take `CC(=O)C(=O)O`: the Potency entry in assay [1] and in assay [2] was “inactive” in each case.

For `CC(=O)c1ccc2c(c1)N(CCCN1CCC(CCO)CC1)c1ccccc1S2`, the Potency entry in assay [1] and in assay [2] was “inactive” throughout.

With `CC(=O)OCC(=O)[C@@]1(O)CC[C@H]2[C@@H]3CCC4=CC(=O)CC[C@]4(C)[C@H]3C(=O)C[C@@]21C`, the Potency result in assay [1] and in assay [2] was “inactive” throughout.

On to `O=[N+]([O-])c1c(Cl)cc(Cl)cc1Cl`, for which the Potency result in assay [1] and in assay [2] was “inactive” throughout.

On to `CC(=O)c1ccc(Cl)c(Cl)c1Cl`, for which the Potency entry in assay [1] and in assay [2] was “inactive” each time.

`CC(=O)Nc1ccc(S(=O)(=O)Nc2ccc([N+](=O)[O-])cc2)cc1`: the Potency entry in assay [1] and in assay [2] was “inactive” throughout.

As for `CCC(=O)/C=C/c1ccc(OC)cc1`, the Potency entry in assay [1] and in assay [2] was “inactive” in each case.

For the compound `CCCCC(CC)CNCC(CC)CCCC` (stereo not drawn), the Potency entry in assay [1] and in assay [2] was “inactive” throughout.

Regarding `CC/C=C/CCO`, the Potency entry in assay [1] and in assay [2] was “inactive” each time.

Regarding `CC(=O)O[C@@H]1C[C@@H]2CC[C@@]1(C)C2(C)C`, the Potency result in assay [1] and in assay [2] was “inactive” in each case.

Consider `CCCCCCCCS(=O)(=O)Cl`, for which the Potency result in assay [1] and in assay [2] was “inactive” throughout.

In the case of `C=Cc1ccc(OC(C)=O)cc1`, the Potency entry in assay [1] and in assay [2] was “inactive” each time.

For the compound `CC(C)=CCCC(C)CC=O` (stereo not drawn), the Potency entry in assay [1] and in assay [2] was “inactive” throughout.

Regarding `CCCCCC(CO)CCC` (stereo not drawn), the Potency entry in assay [1] and in assay [2] was “inactive” each time.

On to `CCCCCCCCCCCCCCCC(=O)OC[C@H](O)[C@H]1OC(=O)C(O)=C1O`, for which the Potency entry in assay [1] and in assay [2] was “inactive” throughout.

Turning to `O=C(O)CNC(=O)c1ccccc1`, the Potency entry in assay [1] and in assay [2] was “inactive” throughout.

`O=C(O)O`: the viability change, negative = cytotoxic in assay [1] was 7.81% [at 8.39 µM]. Moreover, the activity change, negative = cytotoxicity in assay [2] is -5.94% [at 8.39 µM].

For the compound `CCOC(=O)OC(C)OC1=C(C(=O)Nc2ccccn2)N(C)S(=O)(=O)c2ccccc21` (stereo not drawn), the Potency entry in assay [1] and in assay [2] was “inactive” throughout.

With `Cc1[nH]c(C)c(Cl)c(=O)c1Cl`, in assay [1], the viability change, negative = cytotoxic is 2.74% [at 18.9 µM]. Moreover, the activity change, negative = cytotoxicity in assay [2] is 4.19% [at 18.9 µM].

For the compound `O=C(CS)OCCOC(=O)CS`, the Potency entry in assay [1] and in assay [2] was “inactive” throughout.

In the case of `ClCCl`, the Potency entry in assay [1] and in assay [2] was “inactive” each time.

Consider `O=C(O)c1ccc[n+]([O-])c1`, for which the Potency result in assay [1] and in assay [2] was “inactive” each time.

Consider `CCCCCCC(=O)OCC`, for which the Potency entry in assay [1] and in assay [2] was “inactive” in each case.

Regarding `CCOc1ccc(NC(C)=O)cc1`, the Potency entry in assay [1] and in assay [2] was “inactive” each time.

For `COc1ccc(Nc2ccccc2)c(C)c1`, the Potency result in assay [1] and in assay [2] was “inactive” throughout.

With `CCOC(=O)O[C@]1(C(=O)OCCl)CC[C@H]2[C@@H]3CCC4=CC(=O)C=C[C@]4(C)[C@H]3[C@@H](O)C[C@@]21C`, the Potency result in assay [1] and in assay [2] was “inactive” in each case.

As to `CCOC(=O)CC(=O)c1ccccc1`, the Potency result in assay [1] and in assay [2] was “inactive” in each case.

For the compound `N#Cc1ccccc1C#N`, the Potency result in assay [1] and in assay [2] was “inactive” throughout.

Consider `Cc1ccc2ccccc2n1`, for which the Potency result in assay [1] and in assay [2] was “inactive” throughout.

Regarding `O=S(=O)(O)c1ccc(Cl)cc1`, the Potency entry in assay [1] and in assay [2] was “inactive” throughout.

As to `CC(C)NCC(O)COc1ccc(CC(N)=O)cc1` (stereo not drawn), the Potency entry in assay [1] and in assay [2] was “inactive” throughout.

As for `NCCCNCCSP(=O)(O)O`, in assay [1], the viability change, negative = cytotoxic is -1.42% [at 8.39 µM]. In assay [2], the activity change, negative = cytotoxicity is 3.53% [at 8.39 µM].

As for `CCOC(=O)CC(C(C)=O)C(C)=O`, the Potency result in assay [1] and in assay [2] was “inactive” throughout.

Regarding `O=C(O)c1cccnc1`, the Potency result in assay [1] and in assay [2] was “inactive” throughout.

For the compound `CCCCCCCCCC[N+](C)(C)[O-]`, the Potency entry in assay [1] and in assay [2] was “inactive” in each case.

Turning to `CCOc1cccc(N)c1`, the Potency entry in assay [1] and in assay [2] was “inactive” each time.

In the case of `CCCCCCCCCCOC(=O)c1ccccc1C(=O)OCCCCCCCC`, the Potency result in assay [1] and in assay [2] was “inactive” in each case.

Consider `Cn1c(=O)[nH]c2ncn(C)c2c1=O`, for which the Potency entry in assay [1] and in assay [2] was “inactive” each time.

For `CCCCCCCCN(C)C`, the Potency result in assay [1] and in assay [2] was “inactive” each time.

For the compound `O=S(=O)(O)c1cccc(S(=O)(=O)O)c1`, the Potency entry in assay [1] and in assay [2] was “inactive” each time.

On to `C=C(C)C(=O)OCC[N+](C)(C)C`, for which the Potency result in assay [1] and in assay [2] was “inactive” in each case.

Turning to `CC(C)(C)C(=O)C(=O)O`, the Potency entry in assay [1] and in assay [2] was “inactive” each time.
